In the library only some 9% were active in any assay of this set; here they are far more common.
JMJD2A Tudor inh: blocks the human JMJD2A Tudor domain; O75164; Potency, µM (series often up to 114 µM), for the others: top-dose activity change, negative = inhibition, most hits filed as inhibitors; AlphaScreen JMJD2A-Tudor / H3K4me3 peptide binding; AID 504339; 390,000 tested, 4.4% active; further: on the % scale 0 is the no-effect control and ±100 the full control effect; nearly all actives have a fitted effect of over 50% in size
G9a inh: G9a (human) methyltransferase inhibition | Q96KQ7 | G9a H3K9 monomethylation, AlphaScreen, 2 h | Potency, µM (top dose mostly 102 µM), for inactives: at the top dose activity, negative = inhibition, hits mostly inhibitors | 350,000 tested, 8.8% active | AID 504332; further: on the % scale 0 is the no-effect control and ±100 the full control effect; nearly all actives have a fitted effect of over 75% in size
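Compounds were preincubated with 20 nM G9a for 15 min, after which biotinylated H3K9 peptide (500 nM) and SAM (20 uM) started a 2 h room-temperature reaction. Monomethylated product was quantified by antibody-based AlphaScreen chemiluminescence.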
ALOX12 inh: ALOX12 (human) lipoxygenase inhibition; Potency, µM (series often up to 108 µM), for inactives: at the highest dose activity change, negative = inhibition, hits mostly inhibitors; 580,000 tested, 1.1% active; P18054; purified 12hLO, xylenol orange hydroperoxide absorbance; AID 1671190; further: on the % scale 0 is the no-effect control and ±100 the full control effect
Target sequence (P18054 whole entry, looked up): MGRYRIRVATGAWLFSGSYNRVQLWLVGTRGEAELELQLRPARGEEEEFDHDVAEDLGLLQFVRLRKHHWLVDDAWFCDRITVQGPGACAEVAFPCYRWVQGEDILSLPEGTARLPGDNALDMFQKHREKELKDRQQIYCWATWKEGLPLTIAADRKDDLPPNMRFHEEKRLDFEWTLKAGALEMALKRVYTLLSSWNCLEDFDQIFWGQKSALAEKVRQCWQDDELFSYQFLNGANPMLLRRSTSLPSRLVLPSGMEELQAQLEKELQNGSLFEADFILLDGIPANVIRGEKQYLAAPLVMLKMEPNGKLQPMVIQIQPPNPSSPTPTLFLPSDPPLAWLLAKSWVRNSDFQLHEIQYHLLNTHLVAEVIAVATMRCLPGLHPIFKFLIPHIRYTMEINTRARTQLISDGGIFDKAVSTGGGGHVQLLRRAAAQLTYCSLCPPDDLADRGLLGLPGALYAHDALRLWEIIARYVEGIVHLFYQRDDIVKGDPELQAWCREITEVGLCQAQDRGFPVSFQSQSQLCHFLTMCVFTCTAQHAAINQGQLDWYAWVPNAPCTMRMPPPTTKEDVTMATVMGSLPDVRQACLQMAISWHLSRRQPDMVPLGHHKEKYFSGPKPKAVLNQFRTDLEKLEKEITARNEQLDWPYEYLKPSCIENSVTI
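Purified human 12hLO (150 nM final) in 25 mM Hepes, 0.01% Triton X-100, pH 7.0 was preincubated 15 min at room temperature with compound. Then 40 uM arachidonic acid was added, 30 min. Hydroperoxide was read by Fe-XO absorbance ratio 573/405 nm.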
BAZ2B inh: inhibitors of human BAZ2B bromodomain | Q9UIF8 | 360,000 tested, 4.4% active | AlphaScreen BAZ2B-H3K14Ac peptide displacement | Potency, µM (highest dose often 114 µM), without a hit: top-dose activity change, negative = inhibition, hits mostly inhibitors; further: on the % scale 0 is the no-effect control and ±100 the full control effect; nearly all actives have a fitted effect of over 60% in size
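BAZ2B 50 nM plus b-H3(5-23)K14Ac 50 nM, PBS pH 7.4/0.01% Tween-20, 30 min RT; compound added (max 110 uM), 30 min RT; streptavidin donor/Ni-chelate acceptor beads 10 ug/mL final, 20 min dark; AlphaScreen read.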
HP1b binding inh: inhibitors of HP1-beta chromodomain binding to methylated histone tails; P83916; AlphaScreen HP1-beta / biotin-H3K9me3 peptide binding; Potency, µM (highest dose often 114 µM), without a hit: top-dose activity change, negative = inhibition, most hits filed as inhibitors; 390,000 tested, 0.56% active; further: nearly all actives have a fitted effect of over 70% in size
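AlphaScreen: HP1-beta (50 nM) preformed 30 min with biotin-H3(1-18)K9me3 peptide (50 nM) in PBS pH 7.4, 0.01% Tween-20. Compound added for 30 min at RT, then streptavidin donor/nickel chelate acceptor beads (10 ug/mL) for 30 min.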
PLK1 PBD block: blocks phosphopeptide binding to human PLK1 polo-box domain; Plk1 PBD binding of FITC phosphopeptide, fluorescence polarization; Potency, µM, inactives show max response, negative = inhibition, hits mostly inhibitors; 360,000 tested, 2.8% active; further: series mostly up to about 57 µM; on the % scale 0 is the no-effect control and ±100 the full control effect; nearly all actives have a fitted effect of over 65% in size
The depositor's hits bear a star; ? = inconclusive; . = no result shown; [ ] = remark or other dose. The call rests on the fitted dose curve; in most records, active means well fitted curve in the direction sought with a large enough effect; inconclusive means small, poorly fitted or top-dose-only effect, or another doubt; inactive means no such curve, though single readings can be large; an effect the other way counts as inactive or inconclusive. Potency means the concentration at half of the fitted maximal effect.

SMILES	JMJD2A Tudor inh	G9a inh	ALOX12 inh	BAZ2B inh	HP1b binding inh	PLK1 PBD block
CCOC(=O)Cc1cc(=O)n(-c2nc3ccccc3s2)[nH]1	-32%	32µM*	7.9µM*	0%	14%	-1%
CCN(CC)c1ccc(/C=C(/C#N)C(=O)NC(C)C)o1	?	?	30%	-28%	-11%	40%
N#Cc1ccc(C(=O)Nc2cc(S(=O)(=O)Nc3ccc(Cl)cc3)ccc2N2CCCCC2)cc1	?	7.1µM*	?	-23%	?	6µM*
COCCN1C(=O)C(=O)/C(=C(/O)c2ccc(OC(C)C)cc2)C1c1cccnc1 (stereo not given)	-27%	-1%[12.7 µM]	?	-4%	13%	-1%
NC(=O)CC(NC(=O)Cc1cccc2ccccc12)c1ccc(NCCN2CCCCC2)c([N+](=O)[O-])c1 (stereo not given)	-28%	.	-7%	-38%	25%	-12%
CCn1c(SCC(=O)NCCc2ccccc2)nnc1-c1cccs1	-1%	3%[59 µM]	-20%	8%	22%	-7%
O=C(O)Cn1c(SCCOc2ccccc2F)nc2ccccc21	-25%[11.4 µM]	16%[59 µM]	?	-32%	8%	19µM*
Cc1ccc(S(=O)(=O)CC(c2ccccc2)N2CCCCC2)cc1 (stereo not given)	-7%	50µM*	-10%	-13%	36%	-14%
O=[N+]([O-])c1ccc(O)c2cccnc12	-20%	?	-1%	?	?	-2%
CC1CCCCN1C(=O)c1cc(-c2cccnc2)nc2ccc(Cl)cc12 (stereo not given)	.	.	20%	.	.	.
COc1ccc(/C=N/n2c(-c3cc(C)[nH]n3)n[nH]c2=S)cc1OC	3.5µM*	.	?	?	16%	-1%
CN(C(=O)COC(=O)C1CCN(S(=O)(=O)c2c(Cl)cccc2Cl)CC1)C1CCCCC1	-8%	40µM*	-15%	-29%	66%	1%
O=C(Nc1ccc(Nc2ccccc2)cc1)C1CC1	?	25µM*	8%	?	7%	-1%
CCOc1ccc(C(=S)NC2CCCCC2)cc1OC	?	13µM*	22µM*	-5%	?	9.5µM*
CC(=O)N1CCc2c(sc(NC(=O)C3COc4ccccc4O3)c2C(N)=O)C1 (stereo not given)	-12%	.	-29%	-25%	-4%	19µM*
COc1cc(NC(=O)CCc2ncc(-c3ccc(C)cc3)o2)cc(OC)c1	.	.	-70%	.	.	.
Cc1ccccc1NC(=O)c1sc2c(c1C)C(c1ccsc1)CC(=O)N2 (stereo not given)	.	.	-28%	.	.	.
Cc1ccccc1N(CC(=O)N1CCc2ccccc2C1)S(C)(=O)=O	-2%	12%	-16%	9%	39%	2%
O=C(NC(=S)Nc1ccccc1N1CCOCC1)c1ccc([N+](=O)[O-])cc1	-14%	8%[59 µM]	8%	?	?	3%
O=C(N/N=C/c1ccccn1)c1ccc(NC(=O)c2ccc(F)cc2)cc1	-22%	50µM*	16%	3%	40%	-15%
CCN1CCN(c2ccc(S(=O)(=O)N3CCCCC3)cc2NC(=O)Cc2ccccc2F)CC1	-30%	?	-12%	7%	1%	-6%
CCOC(=O)C(=Cc1ccc(C)cc1)C(=O)OCC	.	.	2%	.	.	.
CCCn1c(N)c(-c2csc(NC)n2)c(=O)n(C)c1=O	.	.	7.9µM*	.	.	.
COc1ccc(N2CCN(S(=O)(=O)c3ccc(OC)c(C(=O)N4CCCC4)c3)CC2)cc1	-6%	79µM*	4%	-6%	11%	4%
NC(=O)c1c(NC(=O)CN2C(=O)CCC2=O)sc2c1CCCCC2	-12%	16µM*	-11%	-2%	-3%	?
CCN1C(=NCCc2c[nH]c3ccccc23)N[C@@H](c2ccccc2)[C@H](C(=O)OC)[C@H]1C	?	79µM*	?	?	1%	-15%
COc1ccc(/C=N/Nc2nc(Nc3ccccc3)nc(N3CCCC3)n2)cc1[N+](=O)[O-]	-21%	10%	-1%	.	46%	-2%
c1csc(CNCc2ccncc2)c1	-6%	-64%	?	-19%	43%	3%

Screening data: PubChem BioAssay, National Center for Advancing Translational Sciences (NCATS)
